HT1080 IDH1KD tx – qHTS for induction of synthetic lethality in tumor cells producing 2HG: qHTS for the HT-1080-IDH1KD cell line. Potency, µM (highest dose often 46.1 µM), usual class: cytotoxic. 360,000 compounds, 2% hits. HT-1080 IDH1 knockdown viability, ATP luminescence, 48 h
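HT-1080-IDH1KD cells (IDH1 knocked down), 750/well in RPMI with 5% FBS, treated with compound 48 h at 37 degrees C. Viability by CellTiter-Glo luminescence, normalised to DMSO and no-cell wells; concentration-response curves classed.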
DT40 TDP1 no CPT – qHTS for Inhibitors of human tyrosyl-DNA phosphodiesterase 1 (TDP1): qHTS in cells in absence of CPT; DT40 Tdp1-/- hTDP1 cells, no CPT, ATP luminescence, 48 h; Potency, µM (top dose mostly 46.2 µM), hits mostly inhibitors; 420,000 compounds, 15% hits; AID 686978, 2013; note: nearly all actives have a fitted effect of over 55% in size
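Seeded 400 DT40-hTDP1 cells/well (vehicle DMSO, no 20 nM CPT); pinned compounds; ≥48 hr at 37 °C; CellTiter-Glo luminescence as viability measure.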
TDP1 cell CPT – qHTS for Inhibitors of human tyrosyl-DNA phosphodiesterase 1 (TDP1): qHTS in cells in presence of CPT; Potency, µM (series often up to 46.2 µM), actives largely listed as inhibitors; 420,000 compounds, 12% hits; chicken DT40 Tdp1-/-;hTDP1 cells + 20 nM CPT, ATP luminescence, 48 h; note: nearly all actives have a fitted effect of over 55% in size
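Chicken DT40 Tdp1-/- cells stably complemented with human TDP1 were seeded at 400 cells/well in medium containing 20 nM camptothecin, exposed to pin-transferred compounds, and grown at 37 °C for at least 48 hr. Viability was read as ATP luminescence.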
HT1080NT lethal – qHTS for induction of synthetic lethality in tumor cells producing 2HG: qHTS for the HT-1080-NT fibrosarcoma cell line. HT-1080-NT fibrosarcoma viability, CellTiter-Glo ATP luminescence, 48 h. Potency, µM (top dose mostly 46.1 µM), actives largely listed as cytotoxic. 360,000 compounds, 1.6% hits. AID 686970, 2013;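 note: NT is the 2HG producing partner of a matched IDH1 knockdown line; nearly all actives have a fitted effect of over 55% in size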
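Viability of the 2HG-overproducing fibrosarcoma line after 48 hours of compound exposure at 37 degrees C was determined by luminescence with CellTiter-Glo, and concentration-effect curves were then fitted and categorized.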
IL1B secr inh – qHTS for Inhibitors of Inflammasome Signaling: IL-1-beta AlphaLISA Primary Screen; THP-1 LPS/ATP IL-1B secretion, AlphaLISA, 16 h; hits give low values; activity change, % at 57.5 µM; 360,000 compounds, 4.7% hits; in the data active = activity change below about -50%; inconclusive = mostly about -30% to -49%
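THP-1 cells pretreated 1 hr with compounds (up to 57.5 uM final), then stimulated with LPS (250 ng/mL final) plus ATP (1.25 mM final); secreted IL-1B measured by AlphaLISA after 16 hr, decreased signal indicating inhibition.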
Of the large screens only hits and unclear results are named; the others gave an inactive call. Rows were chosen to be rich in hits. Some 19% of all compounds tested hit in one or more screens of this group. Unless noted, calls come from the whole dose curve; as a rule, active = well fitted curve in the direction sought with a large enough effect; inconclusive = small, poorly fitted or top-dose-only effect, or another doubt; inactive = no such curve, though single readings can be large; an effect the other way counts as inactive or inconclusive.

COc1cc(C(=O)NNC(=O)c2ccc(F)cc2)ccc1OCC(=O)N1CCOCC1	none
Cc1cc(OCC(=O)N(C(C)C)C(C)C)cc(C)c1Br	DT40 TDP1 no CPT inconclusive, TDP1 cell CPT inconclusive, IL1B secr inh inconclusive
FC(F)(F)c1cccc(NCc2n[nH]c(=S)n2C2CCCCC2)c1	DT40 TDP1 no CPT 13µM, TDP1 cell CPT inconclusive
COc1ccc(C(=O)NC2CCCc3c2cnn3-c2cc(F)cc(F)c2)c(OC)n1 (stereo not given)	none
O=C(CNC(=O)c1cccc(F)c1)N/N=C/c1cccc([N+](=O)[O-])c1	none
O=C1CCCC2=C1C(c1ccc(O)c(O)c1)Nc1ccc3ncccc3c12 (stereo not given)	none
O=c1c2ccccc2nc(-c2ccco2)n1Cc1ccccc1	DT40 TDP1 no CPT inconclusive, TDP1 cell CPT inconclusive
CN(Cc1ccc(OCC(O)CN2CCCCC2)cc1)Cc1ccnc2ccccc12 (stereo not given)	DT40 TDP1 no CPT 4.61µM, TDP1 cell CPT 9.2µM
O=C1CCCN2N=C(SCC(=O)Nc3ccc(Cl)cc3)SC2=N1	none
O=C1CCC(C(=O)N2CCCO2)CN1Cc1cccc(C(F)(F)F)c1 (stereo not given)	none
Cc1ccnc(NC2(C(F)(F)F)N=C(c3ccccc3)NC2=O)c1 (stereo not given)	none
Cc1ccc(CN2C(=O)C(F)(F)Oc3ccc(C)cc32)cc1	none
Cc1cccc(NC(=S)NC(C)(C)CC(C)(C)C)c1	DT40 TDP1 no CPT 18.4µM
O=C(NNC(=O)c1ccc(Cl)cc1Cl)c1cnccn1	HT1080 IDH1KD tx inconclusive, DT40 TDP1 no CPT 26µM, TDP1 cell CPT inconclusive
CCCn1c(N/N=C\C=C\c2ccccc2)nc2c1c(=O)[nH]c(=O)n2C	DT40 TDP1 no CPT 16µM, TDP1 cell CPT 15µM
Cc1[nH]c2ccccc2c1/C=N/n1cnnc1	none
CN(CC(=O)Nc1c(Cl)cccc1Cl)C(=O)c1ccc(-n2cncn2)c([N+](=O)[O-])c1	none
COCCNc1c2c(nc3c(-c4ccccc4)c(C)nn13)CCCC2	HT1080 IDH1KD tx inconclusive, DT40 TDP1 no CPT inconclusive, TDP1 cell CPT 15.8µM, HT1080NT lethal inconclusive
COC(=O)CC(=O)CSc1nc2c(cc1C#N)CCC2	HT1080 IDH1KD tx inconclusive, DT40 TDP1 no CPT inconclusive, TDP1 cell CPT 18µM, HT1080NT lethal inconclusive
O=C1CN(C(=O)CN2C(=O)NC(c3ccccc3)(c3ccccc3)C2=O)c2ccccc2N1	none
COc1ccc(CNC(=O)CC[C@H]2O[C@@H](n3cc(C)c(=O)[nH]c3=O)C[C@@H]2O)cc1	none
Cc1ccc(C(=O)Nc2ccc(Cc3ccncc3)cc2)cc1[N+](=O)[O-]	DT40 TDP1 no CPT 21µM, TDP1 cell CPT 21µM, IL1B secr inh inconclusive
COc1ccc(C(=O)NC(Nc2ccc(C)cc2)C(Cl)(Cl)Cl)cc1 (stereo not given)	HT1080 IDH1KD tx inconclusive, DT40 TDP1 no CPT 18µM, TDP1 cell CPT 21µM, IL1B secr inh -72
O=C1c2c(-c3ccc(Br)cc3)noc2CCN1Cc1cn(-c2ccccc2)nn1	DT40 TDP1 no CPT inconclusive, TDP1 cell CPT 21µM, HT1080NT lethal inconclusive
C/C=C(\C)CN1CCCC(N(C)CCc2ccc(OC)c(OC)c2)C1 (stereo not given)	none
O=c1nc2n(c3ncccc13)CCCCC2	none
CCN1CCN(C(=O)c2cc(=O)c3cc(C)ccc3o2)CC1	none
Cc1c(NC(=S)N/N=C\c2ccccc2O)c(=O)n(-c2ccccc2)n1C	DT40 TDP1 no CPT 21µM, TDP1 cell CPT inconclusive
CC1(C)CC(=O)C2=C(C1)Nc1[nH]n(-c3ccccc3)c(=O)c1C2c1ccc2c(c1)OCO2 (stereo not given)	DT40 TDP1 no CPT 5.2µM, TDP1 cell CPT 7.3µM
CCCCCCCCN1C(=O)[C@H](CC(=O)NCc2cccs2)C[C@@]2(C(=O)OCC)CCCC=C12	HT1080 IDH1KD tx inconclusive, DT40 TDP1 no CPT 16µM, TDP1 cell CPT inconclusive, HT1080NT lethal inconclusive, IL1B secr inh -62
COC(=O)C1=CN(Cc2ccc(OC)c(OC)c2)C=C(C(=O)OC)C1c1cccc(F)c1	DT40 TDP1 no CPT 18.4µM, TDP1 cell CPT 16.4µM
COC(=O)Nc1sc2c(c1C(N)=O)CCC(C)C2 (stereo not given)	none
CCCCNC(=O)C(C)N(CCN(C)C)C(=O)CCCN1C(=O)NC(c2ccc([N+](=O)[O-])cc2)C(C(=O)OCc2ccccc2)=C1C (stereo not given)	HT1080 IDH1KD tx inconclusive, DT40 TDP1 no CPT 23.1µM, TDP1 cell CPT 18.4µM, HT1080NT lethal inconclusive, IL1B secr inh -78.8
CCOc1ncccc1C(=O)OCC(=O)c1ccc(C)c(C)c1	none
O=C(Cn1c(=O)n(Cc2ccccc2)c(=O)c2oc3ccccc3c21)Nc1ccc(Cl)cc1	DT40 TDP1 no CPT 18.4µM, TDP1 cell CPT inconclusive (no result: HT1080 IDH1KD tx, HT1080NT lethal, IL1B secr inh)
COc1ccccc1NC(=O)NC1CCCCCCC1	IL1B secr inh inconclusive
COc1ccc(CCN(C)c2ccc(S(=O)(=O)N3CCCC3)cc2[N+](=O)[O-])cc1OC	DT40 TDP1 no CPT 11.6µM, TDP1 cell CPT 16.4µM
Clc1ccc(-c2c[n+]3c(n2-c2ccccc2)SCC3)cc1	DT40 TDP1 no CPT inconclusive, TDP1 cell CPT inconclusive, IL1B secr inh inconclusive
CCCN1C(=O)c2ccccc2NC1c1ccc(Cl)cc1 (stereo not given)	none
CCN(CC)S(=O)(=O)c1ccc(N2CCCC2)c(NC(=O)Cc2ccc(OC)cc2)c1	DT40 TDP1 no CPT 21µM, TDP1 cell CPT inconclusive
CCOc1ccc(NC(=O)CSC2=NN3CCCC(=O)N=C3S2)cc1	DT40 TDP1 no CPT inconclusive, TDP1 cell CPT inconclusive
Cc1cc(C)c(C#N)c(SCC(=O)C(C)(C)C)n1	none
CN(Cc1ccccc1)C(=O)c1ccc(Nc2nc(C(N)COCc3ccccc3)cs2)nc1 (stereo not given)	HT1080 IDH1KD tx inconclusive, DT40 TDP1 no CPT inconclusive, TDP1 cell CPT inconclusive, HT1080NT lethal 23.1µM, IL1B secr inh inconclusive
O=C(CCC(=O)Nc1nnc(C2CCCCC2)s1)NCc1ccc(F)cc1	none
N#Cc1ccccc1Cn1c(=O)n(-c2ccccc2)c(=O)c2c3c(sc21)CCC3	none (no result: HT1080 IDH1KD tx, HT1080NT lethal, IL1B secr inh)
COc1ccc(C(=O)N2CCC3(CCCN(CC(C)C)C3)CC2)cc1	none (no result: HT1080 IDH1KD tx, HT1080NT lethal, IL1B secr inh)
O=C(NCc1ccccc1)C(c1cccc2ccccc12)n1c(=O)c(-c2cc3ccccc3[nH]2)nc2ccccc21 (stereo not given)	DT40 TDP1 no CPT inconclusive, TDP1 cell CPT 15µM
